# Unmarked numbers belong to inactive results. Calls of active or inactive are those of the source. Rule as the data show it: active = fold change permeability below about 0.7 or above about 1.3; inactive = in between.
# Assay: modulators of brain endothelial barrier permeability, primary screen, cell-based, FITC-avidin fluorescence, HTS (AID 1963498); also: test concentration not given here
# Conditions: actives lie on both sides
row,Structure (SMILES),fold change permeability
1,O=C(O)CCCCC1CCSS1 (centres undefined),0.7 (active)
2,O=C(NCCN1CCOCC1)c1ccc(Cl)cc1,0.8
3,CC(=O)Oc1ccccc1C(=O)O,1
4,NNCCc1ccccc1,1.1
5,COc1cc2ncnc(Nc3cccc(Br)c3)c2cc1OC,1.1
6,COC1=C(OC)C(=O)c2ccccc2C1=O,1.4 (active)
7,Cc1ccccc1/C=C/C1=NCCN1,0.7 (active)
8,CC(N)=O,0.9
9,COc1cc2c(cc1O)[C@@H](Cc1ccc(O)c(Oc3ccc(C[C@@H]4c5cc(OC)c(OC)cc5CCN4C)cc3)c1)N(C)CC2,1.6 (active)
10,O=C(O)COc1ccc(C(=O)c2cccs2)c(Cl)c1Cl,1.4 (active)
11,CO/N=C(\C(=O)N[C@@H]1C(=O)N2C(C(=O)O)=C(COC(C)=O)CS[C@H]12)c1csc(N)n1 (stereo in doubt),0.8
12,O=c1[nH]cc(F)c(=O)[nH]1,0.8
13,CN(C)CCCNC(=O)c1ccc(-c2cc(O)c3ncccc3c2)cc1,0.8
14,Cc1c(C(C)C)c(=O)n(-c2ccc(S(=O)(=O)NCCOc3ccccc3)cc2)n1C,1.3 (active)
15,CN(C)CCC=C1c2ccccc2CCc2ccccc21,1.1
16,C[C@@](Cc1ccc(O)c(O)c1)(NN)C(=O)O,1.2
17,N=c1ccn2c(n1)O[C@H]1[C@H](O)[C@@H](CO)O[C@H]12,1.1
18,CCNC(=O)[C@H]1O[C@@H](n2cnc3c(N)nc(NCCc4ccc(CCC(=O)O)cc4)nc32)C(O)[C@H]1O (some centres undefined),1.1
19,COc1ccc(/C=C/C(=O)Nc2ccc(C(F)(F)F)cc2)cc1OC,1.6 (active)
20,CC(Nc1nc(N2CCNCC2)nc2ccccc12)c1ccccc1 (centres undefined),2.4 (active)

row,Structure (SMILES),fold change permeability
1,CCc1ccc(OCC(=O)Nc2ccc(F)c([N+](=O)[O-])c2)cc1,1.1
2,O=C1OC(=O)C2C3CCC(O3)C12 (centres undefined),0.9
3,OCCN1CCN(CCCN2c3ccccc3Sc3ccc(C(F)(F)F)cc32)CC1,1.4 (active)
4,CC(=O)C(C)=O,1.1
5,CC(C)C[C@H](C(=O)O)c1cc(-c2ccc(C(F)(F)F)cc2)cc(-c2ccc(C(F)(F)F)cc2)c1,0.9
6,Cc1nc2c(OCc3ccccc3)cccn2c1CC#N,0.9
7,CC(C)N1CCN(S(=O)(=O)c2ccc(NC(=O)c3ccc(C(F)(F)F)cc3[N+](=O)[O-])cc2)CC1,1.4 (active)
8,Fc1ccc([C@@H]2CCNC[C@H]2COc2ccc3c(c2)OCO3)cc1,1.2
9,Brc1c(NC2=NCCN2)ccc2nccnc12,1.6 (active)
10,O=c1c(O)c(-c2ccc(O)c(O)c2)oc2cc(O)cc(O)c12,0.9
11,O=C(OCCN1CCOCC1)C1(c2ccccc2)CCCCC1,1
12,N=c1nc(N2CCCCC2)cc(N)n1O,0.9
13,C#CCn1c(=O)c2c(ncn2C)n(C)c1=O,0.9
14,COC(=O)c1c(C)[nH]c(C)c1C(=O)c1ccccc1Cc1ccccc1,1.2
15,CNC[C@H](O)c1ccc(O)c(O)c1,0.8
16,CN1CCN(C(c2ccccc2)c2ccc(Cl)cc2)CC1 (centres undefined),1.7 (active)
17,CCCC(CCC)C(=O)OC1CC2CCC(C1)[N+]2(C)C (centres undefined),0.9
18,O=c1cc(-c2cccc3c2Sc2ccccc2S3)oc(N2CCOCC2)c1,1
19,C[C@](N)(Cc1ccc(O)c(O)c1)C(=O)O,0.8
